Bioassay records (PubChem)
GALK inh – galactokinase (human) inhibition; Purified GALK, Kinase-Glo residual ATP luminescence; Potency, µM (highest dose often 57.5 µM), most hits filed as inhibitors; actives 0.007% (n = 270,000); AID 1868
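Luminescence from leftover ATP (Ultra-Glo luciferase/luciferin) served as read-out after a 1 h room-temperature reaction of 5 nM GALK with 35 uM ATP and 100 uM galactose.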
TrxR1 substrate – is turned over as a substrate by rat TrxR1; O89049; purified TrxR1 substrate turnover, NADPH consumption readout; Potency, µM (highest dose often 114 µM); actives 0.01% (n = 390,000); AID 588456; also: nearly all actives have a fitted effect of over 50% in size
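Rat TrxR1, dispensed at 90 nM, was prereduced with 400 uM NADPH (final) for 5 min at ~22 deg C, then incubated with compound 15 min before 400 uM selenite. A first-read NADPH fluorescence drop versus no-compound background flagged substrates.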
Coupling enz – inhibits coupling enzyme system, counter-screen for aldolase hits; coupling enzyme system counterscreen, AmpLite Red fluorescence; activity change, negative = inhibition, % at 58.2 µM, hits read low; actives 0.67% (n = 290,000); AID 2472; in the data active = activity change below about -30%
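Fluorescence at 525 nm excitation and 598 nm emission measured inhibition of the coupled detection system without aldolase. Compounds (at 57.5 uM final) were preincubated 10 min at room temperature with coupling enzyme reagent before a 20 min substrate/AmpLite Red step.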
RORgamma inh – inhibitors of mouse ROR gamma transcriptional activity; P51450; Drosophila S2 Gal4-RORgamma UAS-luciferase reporter, 20 h; Potency, µM (highest dose often 53.6 µM), actives largely listed as inhibitors; actives 5.4% (n = 310,000); AID 2551; also: nearly all actives have a fitted effect of over 60% in size
Target sequence (P51450 whole entry, looked up, the tested form may be a part): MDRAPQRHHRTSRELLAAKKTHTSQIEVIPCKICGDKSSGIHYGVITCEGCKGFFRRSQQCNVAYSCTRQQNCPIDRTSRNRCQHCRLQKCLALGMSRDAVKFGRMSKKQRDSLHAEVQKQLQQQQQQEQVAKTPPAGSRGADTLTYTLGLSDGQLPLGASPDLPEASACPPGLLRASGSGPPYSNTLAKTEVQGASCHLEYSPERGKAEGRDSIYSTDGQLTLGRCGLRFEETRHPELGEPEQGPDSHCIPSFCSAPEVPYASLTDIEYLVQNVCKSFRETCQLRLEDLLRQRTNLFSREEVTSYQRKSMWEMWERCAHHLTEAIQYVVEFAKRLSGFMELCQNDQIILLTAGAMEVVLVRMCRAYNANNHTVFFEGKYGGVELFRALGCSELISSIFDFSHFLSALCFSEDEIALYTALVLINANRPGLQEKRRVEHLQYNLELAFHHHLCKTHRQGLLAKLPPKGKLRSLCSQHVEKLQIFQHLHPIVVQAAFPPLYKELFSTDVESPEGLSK
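Schneider cells (Drosophila), stable Gal4 DBD–ROR gamma + UAS-luc; 1 hr cmpd preincubation; Cu2+ induction 700 uM final; 20 hr ambient; luminescence.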
Gal4-VP16 FLuc – inhibits Gal4-VP16 luciferase reporter, ROR gamma counter-screen; Drosophila S2 Gal4-VP16 UAS-luciferase, luminescence, 20 h; Potency, µM (series often up to 53.6 µM), actives largely listed as inhibitors; actives 3.5% (n = 310,000); AID 2546;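 also: Gal4-VP16 expression switched on by copper sulfate through the metallothionein promoter; nearly all actives have a fitted effect of over 50% in size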
TrxR1 inh – inhibitors of rat thioredoxin reductase 1. Potency, µM (doses to about 114 µM), hits mostly inhibitors. recombinant rTrxR1, NADPH fluorescence consumption, selenite substrate. O89049. actives 1% (n = 390,000); also: nearly all actives have a fitted effect of over 65% in size
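Rat TrxR1 (90 nM in the dispensed reagent) was pre-reduced with 400 uM NADPH for 5 min at room temperature, then incubated with compound for 15 min. After 400 uM selenite was added, NADPH fluorescence (Ex 340/Em 450 nm) was followed for 8 min.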
Of the large screens only hits and unclear results are named; the others gave an inactive call. Hits are enriched below; roughly 5.9% of the tested compounds scored in any of these assays. Unless noted, calls follow the shape of the dose curve; as a rule, active = well fitted curve in the direction sought with a large enough effect; inconclusive = small, poorly fitted or top-dose-only effect, or another doubt; inactive = no such curve, though single readings can be large; an effect the other way counts as inactive or inconclusive.

COC(=O)c1c(SC)nc2ccccc2c1OCc1cc(C)ccc1C	none (no result: GALK inh, Coupling enz, RORgamma inh, Gal4-VP16 FLuc)
Cc1cccc(Cc2cnc(NC(=O)c3ccc4c(c3)CC(c3ccccc3)OC4=O)s2)c1 (configuration not stated)	none (no result: GALK inh, Coupling enz, RORgamma inh, Gal4-VP16 FLuc)
Cc1ccc(NNC(N)=S)cc1Cl	RORgamma inh inconclusive, Gal4-VP16 FLuc 5µM
COc1ccc(/C=C/c2nccc3c2[nH]c2ccccc23)cc1	none (no result: GALK inh, Coupling enz, RORgamma inh, Gal4-VP16 FLuc)
Cc1ccccc1-c1nc(N2CCOCC2)c2ccccc2n1	none (no result: GALK inh, TrxR1 substrate, TrxR1 inh)
O=C(Cn1ccc(NC(=O)OCc2ccccc2)nc1=O)NCc1ccccn1	none (no result: GALK inh, Coupling enz, RORgamma inh, Gal4-VP16 FLuc)
CC/C(=N\NC(N)=O)c1ccc(OC)c(OC)c1	none
O=C(NC(=S)Nc1ccccc1N1CCCC1)c1cccc(F)c1	RORgamma inh 3.2µM, Gal4-VP16 FLuc 7.9µM
COc1cccc(N(C(=O)c2snc(C(N)=O)c2N)C(C(=O)NCC2CCCO2)c2cccs2)c1 (configuration not stated)	RORgamma inh inconclusive
CC(C)CN1C(=O)/C(=C/c2cccs2)NC1=S	RORgamma inh 5µM, Gal4-VP16 FLuc 7.1µM, TrxR1 inh 14µM
Cc1cccc(/C(N)=N/OC(=O)c2ccc(Cl)cc2Cl)c1	RORgamma inh 2µM, Gal4-VP16 FLuc 20µM
COC(=O)c1cc(N=CC2=C(O)CC(C)(C)CC2=O)cc(C(=O)OC)c1	none
CC(=O)N1CCC2(CC1)C/C(=N\NC(=S)Nc1ccccc1C)c1cc(O)ccc1O2	RORgamma inh inconclusive, Gal4-VP16 FLuc inconclusive
Cc1ccc(C(F)(F)F)cc1NC(N)=S	none
O=C(CCCOc1ccccc1)NC(=S)Nc1ccccc1	RORgamma inh 10µM, Gal4-VP16 FLuc inconclusive
Oc1ccc2ccccc2c1CNc1cnc2ccccc2c1	Coupling enz -46, Gal4-VP16 FLuc inconclusive, TrxR1 inh 11µM
O=C(NC(=S)NCCC1=CCCCC1)c1ccccc1Br	RORgamma inh 3.5µM, Gal4-VP16 FLuc 3.2µM
CC(C)CNC(=O)c1cc(-c2ccc3c(c2)OCO3)on1	Gal4-VP16 FLuc inconclusive
O=C(N/N=C/c1cn[nH]c1-c1ccc(Cl)cc1)c1ccc([N+](=O)[O-])cc1	RORgamma inh 10µM, Gal4-VP16 FLuc inconclusive
CCCCn1c(NC(=O)c2ccccc2)c(C#N)c2nc3ccccc3nc21	GALK inh inconclusive, Coupling enz -53, RORgamma inh inconclusive, Gal4-VP16 FLuc inconclusive
CCc1nnc(NC(=O)C2CC(=O)N(c3ccc(C)cc3)C2)s1 (configuration not stated)	none
CCOC(=O)CSC1=NC(=O)/C(=C/c2ccc(Br)cc2)S1	none
O=C(c1cc(-c2cccc(O)c2)on1)N1CCCCC1	RORgamma inh 0.71µM
Cc1ccc(-c2ccc(C(=O)O)[nH]2)cc1	none
COc1ccccc1Nc1nc(-c2sc(NC(=O)C(C)(C)C)nc2C)cs1	RORgamma inh inconclusive, Gal4-VP16 FLuc 6.3µM
Cn1nnc(NC(=O)c2ccc(Br)o2)n1	none (no result: Coupling enz)
CCN(CC)c1ccc(/C=N/NC(=O)c2cccc(S(=O)(=O)N3CCOCC3)c2)c(O)c1	RORgamma inh 2.82µM, Gal4-VP16 FLuc 11.2µM
COc1ccc(NC(=O)c2ccc3nc[nH]c3c2)c(OC)c1	none
COc1cc2nc(=S)n3[nH]c(CCn4nc(C)cc4C)nc3c2cc1OC	RORgamma inh 0.056µM, Gal4-VP16 FLuc 0.089µM, TrxR1 inh inconclusive
COc1cc(C(=O)Oc2c(CN3CCOCC3)cc(Cl)c3cccnc23)cc(OC)c1OC	RORgamma inh 4.47µM, Gal4-VP16 FLuc 2.51µM
Cc1cccc(/C=N\N=C\c2cccc(C)c2)c1	none
CCN(CC)C1CC(=O)N(c2cccc(C)c2)C1=O (configuration not stated)	Gal4-VP16 FLuc 7.1µM (no result: TrxR1 substrate, TrxR1 inh)
COc1cc(NC(=O)c2ccc(C)cc2C)ccc1NC(=O)c1cc2ccccc2o1	RORgamma inh 1.6µM, Gal4-VP16 FLuc inconclusive
Cc1csc2ncnc(NCCc3ccccn3)c12	Gal4-VP16 FLuc 10µM
Cc1[nH]c(=O)c(C(=O)/C=C/c2ccccc2F)c2c1CCCC2	RORgamma inh 5.6µM, Gal4-VP16 FLuc 5.6µM, TrxR1 inh inconclusive
CCCc1[nH]nc2c1C(c1ccc(OC)c(CSC3=NCCS3)c1)C(C#N)=C(N)O2 (configuration not stated)	Coupling enz -41, Gal4-VP16 FLuc inconclusive, TrxR1 inh inconclusive
Cn1ccc(-c2ccccc2)n1	none
CC(=O)c1sc(Nc2nc3cc4c(cc3s2)OCO4)nc1C	RORgamma inh 5µM
Cc1nc2ccccn2c1C(=O)Nc1ccc(Cl)cc1	Gal4-VP16 FLuc inconclusive
COc1ccc(-c2noc(N3CCC(C(=O)Nc4ccc(F)cc4Cl)CC3)n2)cc1	none (no result: GALK inh, Coupling enz, RORgamma inh, Gal4-VP16 FLuc)
CCC1(C)Cc2c(C#N)c(SC)nc(N3CCOCC3)c2CO1 (configuration not stated)	none (no result: GALK inh, Coupling enz, RORgamma inh, Gal4-VP16 FLuc)
Cc1cccc(-n2c(O)c(C=Nc3cc(O)ccc3C)c3ccccc3c2=O)n1	RORgamma inh 11.2µM
C=CCN(CC=C)Cc1c(C)[nH]c2c(C)c(C)ccc2c1=O	RORgamma inh inconclusive, Gal4-VP16 FLuc 12.6µM
COc1cccc(C(=O)NCCS(=O)(=O)N2CCCC2)c1	none (no result: GALK inh, Coupling enz, RORgamma inh, Gal4-VP16 FLuc)
C/C(=N/NC(=O)c1cc(-c2cccc([N+](=O)[O-])c2)n[nH]1)c1cccc(O)c1	none
Cc1cccc(NC(=S)NCc2ccncc2)c1C	none
CCOC(=O)N1N=C(c2ccccc2)CC1(O)C(F)(F)F (configuration not stated)	none
Cc1ccc(C(=O)N/N=C\c2ccccc2[N+](=O)[O-])cn1	RORgamma inh 10µM, Gal4-VP16 FLuc inconclusive
O=C(Nc1nc2n(n1)C(c1ccc(F)cc1)CC(c1ccccc1)N2)c1ccco1 (configuration not stated)	RORgamma inh 3.16µM, Gal4-VP16 FLuc 7.08µM
O=C(COC(=O)/C=C/c1ccco1)NCc1ccccc1	none
COC(=O)C1=C(C)N(CC(C)C)C(=O)C1	none
C/C(=N/Nc1nc(-c2ccccc2)cc(-c2ccccc2)n1)c1ccc(N)cc1	RORgamma inh 10µM, Gal4-VP16 FLuc inconclusive (no result: TrxR1 substrate, TrxR1 inh)
CCN(CC)c1ccc(-n2nc3cc(C)c(NC(=O)c4ccccc4C)cc3n2)c(C)c1	none (no result: GALK inh, Coupling enz, RORgamma inh, Gal4-VP16 FLuc)
Cc1cc(-n2c(C)cc(C(=O)CSc3nc(N)cc(=O)[nH]3)c2C)no1	RORgamma inh inconclusive, Gal4-VP16 FLuc 22µM (no result: GALK inh)
CC(/C=N/NC(=O)CSc1nc2ccccc2n1C)=C\c1ccco1	TrxR1 inh 79µM
